Most compounds without a hit are left out; they make up all but 9.2% or so of the library.
HPGD inh: blocks human HPGD enzyme activity; 150,000 compounds, 4.3% hits; Potency, µM, for the others: at the top dose activity change, negative = inhibition, most hits filed as inhibitors; AID 894; purified HPGD, NADH fluorescence kinetic, PGE2 substrate; P15428; also: % is scaled to controls: 0 for no effect and ±100 for the full control effect
Target sequence (P15428 whole entry, looked up): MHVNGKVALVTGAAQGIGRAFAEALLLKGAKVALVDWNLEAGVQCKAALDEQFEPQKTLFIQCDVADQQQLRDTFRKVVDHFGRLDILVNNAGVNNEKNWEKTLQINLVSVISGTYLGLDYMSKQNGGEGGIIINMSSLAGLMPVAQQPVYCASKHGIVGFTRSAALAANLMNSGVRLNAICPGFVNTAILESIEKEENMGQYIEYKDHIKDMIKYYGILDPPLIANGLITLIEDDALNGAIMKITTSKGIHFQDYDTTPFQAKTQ
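20 nM HPGD preincubated 15 min at room temperature with compound in 50 mM Tris-HCl pH 8, 0.01% Tween 20. Started with 1 mM NAD+ and 30 uM prostaglandin E2; NADH fluorescence (360/450 nm) read 5 times over 30-s intervals, last minus first.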
HTT cytoprotect: protects HTT-Q103 PC12 cells, measured by ATP | 230,000 compounds, 0.14% hits | Potency, µM (doses to about 56.4 µM), for the others: cytoprotection (ATP increase), hits mostly activators | PC12 HTT-Q103 induced, cytoprotection, ATP luminescence, 40 h; active = well fitted curve in the direction sought with a large enough effect; inconclusive = small, poorly fitted or top-dose-only effect, or another doubt; inactive = no such curve, though single readings can be large; an effect the other way counts as inactive or inconclusive; also: % of control where 0% means no effect; nearly all actives have a fitted effect of over 45% in size
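Stable PC12 Q103-GFP cells in serum-supplemented, phenol red-free DMEM; induction by tebufenozide at 100 nM final; compound dose series; cell viability quantified luminescently from ATP.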
ALDH1A1 block: blocks purified human ALDH1A1 activity | P00352 | Purified ALDH1A1, NADH fluorescence, propionaldehyde substrate | Potency, µM (doses to about 75.3 µM), without a hit: top-dose activity, negative = inhibition, most hits filed as inhibitors | 220,000 compounds, 7.3% hits | AID 1030;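 also: plate controls were no enzyme wells and a reference inhibitor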
JMJD2E inh: blocks human JMJD2E demethylase activity | Potency, µM (titrated, usually from 57.1 µM), for the others: top-dose activity change, negative = inhibition, usual class: inhibitors | JMJD2E catalytic domain, FDH-coupled NADH fluorescence (FDH is formaldehyde dehydrogenase) | 230,000 compounds, 1.6% hits | AID 2147 | B2RXH2;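 also: 0% = wells with enzyme and -100% = buffer wells without enzyme; nearly all actives have a fitted effect of over 50% in size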
Target sequence (B2RXH2 1-337 limits assumed): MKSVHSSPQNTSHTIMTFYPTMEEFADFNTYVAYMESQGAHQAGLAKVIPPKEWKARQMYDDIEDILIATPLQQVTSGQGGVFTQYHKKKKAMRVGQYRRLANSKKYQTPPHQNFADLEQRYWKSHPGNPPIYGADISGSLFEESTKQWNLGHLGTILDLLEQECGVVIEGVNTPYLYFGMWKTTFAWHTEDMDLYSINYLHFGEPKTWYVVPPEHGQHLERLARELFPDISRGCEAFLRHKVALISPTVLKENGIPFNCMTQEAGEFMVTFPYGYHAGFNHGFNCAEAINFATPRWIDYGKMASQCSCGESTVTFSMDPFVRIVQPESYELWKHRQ
Lamin A splicing: LMNA splicing modulation; Potency, µM (highest dose often 46.1 µM), for inactives: top-dose ratio change, negative = inhibition, hits mostly inhibitors; 200,000 compounds, 0.01% hits; HeLa LMNA splicing GFP/RFP minigene ratio, 48 h; active = well fitted inhibition curve with a large enough effect in the signal ratio, with a control signal flat, not every such curve was filed as active; inconclusive = small, poorly fitted or top-dose-only effect, or effect the other way, or a change in a side signal; the % refers to the signal ratio; also: % is scaled to controls: 0 for no effect and ±100 for the full control effect
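Read-out is the ratio of GFP to DsRed2 object intensity, acquired by 488 nm laser-scanning cytometry on HeLa lamin A-EGFP minigene reporter cells. Compound incubation 48 hrs at 37 °C in Opti-MEM with 2% FBS; DMSO 0.5% final.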
HTT aggregate: mutant huntingtin aggregation inhibition; PC12 HttQ103-GFP aggregates, Acumen cytometry, 40 h; Potency, µM (top dose mostly 46.1 µM), without a hit: top-dose activity change, negative = inhibition, usual class: inhibitors; 220,000 compounds, 1.1% hits; AID 1688; active = well fitted curve in the direction sought with a large enough effect; inconclusive = small, poorly fitted or top-dose-only effect, or another doubt; inactive = no such curve, though single readings can be large; an effect the other way counts as inactive or inconclusive; also: % is scaled to controls: 0 for no effect and ±100 for the full control effect; nearly all actives have a fitted effect of over 60% in size
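PC12 cells with ecdysone-inducible HTT exon1 Q103-GFP, induced by 100 nM tebufenozide, given compounds in a concentration series. GFP aggregates (1–25 um, 6 SD above background) counted in lysates by laser-scanning cytometry, 488 nm excitation.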
* marks the source's active call; other numbers are inactive results; ? = inconclusive; . = not tested or not shown; [ ] = dose if it differs, or a comment. Unless noted, calls follow the shape of the dose curve; as a rule, active = well fitted inhibition curve with a large enough effect (not every such curve was filed as active); inconclusive = small, poorly fitted or top-dose-only effect, or another doubt; inactive = no such curve, though single readings can be large or run the other way. Potency is read from the fitted curve at half-maximal effect.

SMILES	HPGD inh	HTT cytoprotect	ALDH1A1 block	JMJD2E inh	Lamin A splicing	HTT aggregate
CC(C)OCCCn1c(SCC(N)=O)nc2c(sc3ccccc32)c1=O	.	.	.	.	-7%[46 µM]	.
CCOc1cc(C2NC(=S)NC(C)=C2C(=O)Nc2ccccc2)ccc1O (stereo not given)	.	9%[10 µM]	.	-12%	.	-36%[9.22 µM]
CCOc1ccccc1NC(=O)c1nnn(CC(=O)Nc2ccc(OC)c(OC)c2)c1N	.	.	.	.	6%[46 µM]	.
COCCNC(=O)CN(C(=O)CCC(=O)Nc1ccccn1)c1ccc(F)cc1	-5%	-10%	-8%	-1%	-2%	1%
CCCCC(=O)O[C@]1(C(=O)CO)CCC2C3CCC4=CC(=O)CCC4(C)C3C(O)CC21C (stereo not given in full)	.	-7%	.	.	.	5%
O=C1NCCCc2c1oc1cc(Br)c(O)c(Br)c21	-23%	-22%	4µM*	-5%	?	?
COc1ccc(-n2ncc3c(NCc4ccco4)ncnc32)cc1	?	-37%	-11%	?	14%	3%
O=C(O)CNC(=O)C1COc2ccccc2O1 (stereo not given)	-4%	9%	5%	-1%	-10%	19%
CCn1c(O)c(C=Nc2ccccc2)oc1=S	16µM*	-22%[10 µM]	20µM*	-2%	10%	6%
C[C@@H]1O[C@@H](OC[C@@H]2O[C@@H](Oc3c(-c4ccc(O)c(O)c4)oc4cc(O)cc(O)c4c3=O)[C@H](O)[C@H](O)[C@@H]2O)[C@H](O)[C@H](O)[C@@H]1O	.	0%	.	.	.	.
C=C1C(=O)O[C@@H]2[C@H]3O[C@]3(C)CC/C=C(\C)CC[C@@H]12	.	-166%	13µM*	.	.	.
Cc1nn(CCC(N)=S)c2nc(-c3cccs3)cc(C(F)(F)F)c12	28µM*	-4%[10 µM]	13µM*	?	-7%	0%
Cc1nc2sc3c(c2c(=O)n1NC(=O)CCBr)CCCC3	.	12%[10 µM]	14µM*	4%	.	8%[9.22 µM]
Cc1cccc(-c2nnc(SCC(=O)N3c4ccccc4CCc4ccccc43)n2C)c1	-3%	13%[10 µM]	11µM*	-5%	-15%	11%
Cc1[nH]nc(SCC(=O)N2CCCCC2)c1[N+](=O)[O-]	28µM*	-9%	?	3%	4%	0%
O=C(NCN1CCOCC1)c1cnccn1	.	-31%	.	.	.	9%
Cc1cccc(S(=O)(=O)c2cn(C)c3cc(N4CCC(C)CC4)c(F)cc3c2=O)c1	.	.	.	.	-13%[46 µM]	.
CC(N)=NCCC[C@H](N)C(=O)O	2%	-3%	1%	2%	.	.
COC(=O)c1cccc(C#CC(NP(=O)(c2ccccc2)c2ccccc2)c2ccccc2)c1 (stereo not given)	-12%	-3%	13µM*	-28%	.	-2%[9.22 µM]
O=c1cc(CO)oc(C(Nc2ccccn2)c2ccc(F)cc2)c1O (stereo not given)	-22%	4%[10 µM]	8.9µM*	?	-18%	-9%
COCCNC(=O)CN(C(=O)CCC(=O)Nc1ccccn1)c1ccccc1F	.	-17%	17%	3%	.	0.0045µM*
O=C(c1ccncc1)N1CCC[C@@]2(CCN(c3ccncc3)C2)C1	-6%	12%	9%	.	.	.
CCOC(=O)c1c(NC(=O)COC)sc2c1CCCC2	-15%	-7%	?	?	6%	-4%
CCOC(=O)c1nnn(-c2nonc2-n2cccc2)c1CN1CCCCC1	-23%	-20%	6%	-1%	19%	18%
Cc1cc(/C=C(/C#N)c2nc3ccccc3[nH]2)c(C)n1-c1cc(C(=O)O)cc(C(=O)O)c1	.	-53%	2%	22µM*	12%[46 µM]	10%
SMILES	HPGD inh	HTT cytoprotect	ALDH1A1 block	JMJD2E inh	Lamin A splicing	HTT aggregate
O=C(O)c1cc2ccccc2c(Cc2cc3ccccc3c(C(=O)O)c2O)c1O (tested in a mixture with another compound)	-14%	-2%[40.3 µM]	?	-7%[25.5 µM]	10%	.
O=C(CCl)Nc1cccn2ncnc12	-5%	-73%	3.2µM*	?	-10%	20µM*
COc1ccc(OC2C=CC(C#Cc3ccc(Br)cc3)OC2CO)c(C(C)(C)C)c1 (stereo not given)	.	-33%[10 µM]	?	.	.	.
COc1ccc(C(O)(CCc2ccccc2)CCN2CCCCC2)cc1 (stereo not given)	.	-12%	2.2µM*	2%	.	4%
CC(C)=NO[C@@H](C)c1cn([C@H](CO)Cc2ccccc2)nn1	.	5%[10 µM]	14%[13.5 µM]	.	.	.
CCCCNC(=O)CSc1nc2ccccc2nc1Cc1ccccc1	.	.	.	.	3%[46 µM]	.
Cc1cccc(-c2n[nH]c(=S)n2-c2ccccc2)c1[N+](=O)[O-]	-29%	-3%[10 µM]	-6%	-8%	?	15%
Cc1c(/C(O)=C2/C(=O)C(=O)N(Cc3cccnc3)C2c2ccccn2)cnn1-c1ccccc1 (stereo not given)	.	-36%	?	?	-6%[46 µM]	21%
NC(=O)c1c(NC(=O)C2CCCO2)sc2c1CCC2 (stereo not given)	-8%	-2%	22µM*	-14%	12%	-7%
Cc1ccc(NC(=S)NC2CCN(Cc3ccccc3)CC2)cc1C	.	?	-10%	-8%	-12%[46 µM]	-8%
N#C/C(=C\c1ccc(-c2cccc(C(F)(F)F)c2)o1)C(=O)Nn1cnnc1	1.4µM*	-2%[10 µM]	3%	3%	-10%	32%
COc1ccc(OCC(=O)N2CCN(c3cccc(Cl)c3)CC2)cc1	-4%	-2%	6%	7%	5%	-3%
CCc1ccc(-n2c(C)n[nH]c2=S)cc1	.	4%[10 µM]	11%	-20%	1%[46 µM]	7%[9.22 µM]
COc1ccc(-n2c(-c3cccc(C)c3[N+](=O)[O-])n[nH]c2=S)cc1	35µM*	-9%	?	1%	-2%	6%
Cc1csc(SCC(=O)NCCc2ccc(Cl)cc2Cl)n1	28µM*	-9%[10 µM]	1%	2%	-2%	3%
CCCCN1C(=O)c2ccc(C(=O)Nc3ccccc3N3CCOCC3)cc2C1=O	.	6%	0.89µM*	-5%	.	21%
N#C/C(=C(/O)COc1ccc(Br)cc1)c1nnc2n1CCCCC2	.	14%[10 µM]	-5%	-28%	-26%[46 µM]	14%
CCc1cc[n+](C2=C([O-])c3ccccc3C(=O)/C2=N\S(=O)(=O)c2cccs2)cc1	-10%	.	?	?	?	?
COc1ccc(NC(=S)Nc2ncccc2C)cc1OC	.	.	25µM*	?	?	6%
COc1cccc(CC2CC(=O)N(c3ccc4c(C)cc(=O)oc4c3)C2=O)c1 (stereo not given)	.	-25%	1.4µM*	16%	?	6%
CC(C)(C)C(=O)Nc1nc2c(s1)COc1ccccc1-2	-19%	-9%[10 µM]	-8%	-26%	?	?
Cc1c(C(=O)Nc2ccccc2Cl)sc2ncnc(N(C)C3CCCCC3)c12	.	.	.	.	26%[46 µM]	.
Cc1ccc(CN(CC(=O)N/N=C/c2ccccc2[N+](=O)[O-])S(=O)(=O)c2ccc(C)cc2)cc1	-18%	-3%	?	8%	-10%	-18%
Cc1ccc(S(=O)(=O)N/N=C/c2cc(Br)c(C)o2)cc1	-26%	18%	5.6µM*	-23%	25%	?
COc1cccc(OC)c1OCCCOc1ccc([N+](=O)[O-])cc1Cl	16µM*	16%[10 µM]	-2%	7%	?	-8%
COC(=O)C(Cc1ccccc1)NC(=S)NC(=O)c1ccccc1 (stereo not given)	.	-15%[10 µM]	8.9µM*	-11%	?	11%

Bioassay records: PubChem BioAssay, National Center for Advancing Translational Sciences (NCATS)
